Source: PubChem BioAssay (National Center for Advancing Translational Sciences (NCATS))
SARS PLP yeast: SARS-CoV PLP inhibition in yeast | 330,000 tested, 0.19% active | Potency, µM (series often up to 32.9 µM), for the others: at the top dose activity, positive = growth rescue, hits mostly activators | S. cerevisiae expressing SARS-CoV PLpro, growth rescue | AID 485353; calls by dose curve; further: potency means the concentration at half of the fitted maximal effect; 0% is about no effect; nearly all actives have a fitted effect of over 55% in size
FMDV inh: foot and mouth disease virus antiviral activity; FMDV antiviral cell-based qHTS; Potency, µM (top dose mostly 57.9 µM), without a hit: at the highest dose activity change, negative = inhibition, hits mostly inhibitors; 410,000 tested, 1.2% active; AID 1159524; calls by dose curve; tested in HEK293T cells; further: read-out not given here; potency means the concentration at half of the fitted maximal effect; on the % scale 0 is the no-effect control and ±100 the full control effect; nearly all actives have a fitted effect of over 45% in size
LASV entry inh: inhibitors of Lassa virus binding or cell entry | Lassa virus pseudotype entry inhibition, cell reporter | Potency, µM (highest dose often 37.9 µM), without a hit: top-dose activity change, negative = inhibition, hits mostly inhibitors | 300,000 tested, 1.2% active; calls by dose curve; tested in HEK293 cells; further: potency means the concentration at half of the fitted maximal effect; on the % scale 0 is the no-effect control and ±100 the full control effect; nearly all actives have a fitted effect of over 50% in size
HCV inh: inhibitors of hepatitis C virus infection. Huh7.5.1 HCVcc-Cre infection, luciferase reporter, 44 h. 340,000 tested, 3.4% active. Potency, µM (titrated, usually from 41.8 µM), for inactives: at the highest dose activity change, negative = inhibition, most hits filed as inhibitors; active means well fitted inhibition curve with a large enough effect; inconclusive means small, poorly fitted or top-dose-only effect, or another doubt; inactive means no such curve, though single readings can be large or run the other way; further: potency means the concentration at half of the fitted maximal effect; on the % scale 0 is the no-effect control and ±100 the full control effect
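1,000 cells/well; 4 h culture; + compound; + HCVcc-Cre (~0.5 moi); 44 h; luciferase substrate, RT 15 min; read 15 sec.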
HCMV inh: blocks human cytomegalovirus replication | activity change, negative = inhibition, % at 57.5 µM | 410,000 tested, 4.5% active | HFF cells, HCMV-luciferase reporter, 72 h; active compounds read low; in the data active means activity change below about -60%; inconclusive means no clear call, values can overlap the other calls; inactive means above about -39%; further: on the % scale 0 is the no-effect control and ±100 the full control effect
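Cell-based, HFFs, 1000 cells/well, 16 h 37C; cpds in DMSO + HCMV-luc, MOI 1 PFU/cell; 72 h 37C; OneGlo luminescence after 5 min RT; norm. to buffer vs Salinomycin 10uM.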
Marburg entry inh: blocks Marburg virus binding to or entry into cells | Marburg virus pseudotyped entry inhibition, cell reporter | Potency, µM (doses to about 37.8 µM), for inactives: at the highest dose activity change, negative = inhibition, usual class: inhibitors | 300,000 tested, 1.8% active | AID 540276; calls by dose curve; tested in HEK293 cells; further: potency means the concentration at half of the fitted maximal effect; on the % scale 0 is the no-effect control and ±100 the full control effect
* marks the source's active call; other numbers are inactive results; ? = inconclusive; · = no result given; [ ] = remark or other dose. Sampled rows, rich in hits. Any-hit rate of the full collection: about 8%.

SMILES | SARS PLP yeast | FMDV inh | LASV entry inh | HCV inh | HCMV inh | Marburg entry inh
COc1cc(C(=O)NN=C2c3ccccc3-c3ccccc32)cc(OC)c1OC | · | · | · | · | -88* | ·
Cn1nc(-c2ccccc2F)c2cc(C(=O)NCc3ccc(Cl)cc3)sc21 | · | ? | 0%[46.1 µM] | · | -71* | -28%[46.1 µM]
COc1cc(OC)c2nc(C)c3c(c2c1)N(c1ccc(O)cc1)CC3 | 2% | ? | ? | ? | -103* | ?
CCc1sc(NC(C)=O)nc1-c1ccccc1 | -1% | 0% | · | 3% | 23 | ·
C=CCOc1c(Cl)cc(C2NC(=O)NC(C)=C2C(=O)OC)cc1Cl (stereo unspecified) | 0% | · | -26% | 11µM* | -20 | -9%
Fc1ccc(Nc2ccnc(Nc3ccc(F)cc3)n2)cc1 | -46% | 13% | 1% | ? | 76 | 8%
Cc1cc(NC(=O)CCC(=O)N(c2ccccc2)C2(C(=O)NC3CCCCC3)CCCC2)no1 | -1% | -25% | ? | ? | -77* | ?
CCc1cccc(NC(=S)N2CCC(c3ccccc3)C2)c1 (stereo unspecified) | -5% | 17% | ? | -17% | -5 | ?
CCCn1c(SCc2nc(-c3ccccc3OCC)no2)nnc1-c1ccc(Cl)cc1 | · | -14% | ? | · | -14 | -16%[46.1 µM]
COC(=O)CNc1nc(-c2ccncc2)nc2ccccc12 | -23% | -22% | ? | -32% | 123 | -28%
CC(C)(C)c1ccc(O[C@@H]2[C@H](O)CO[C@H]2/C=C/C#Cc2ccccc2)cc1 | · | · | · | · | · | -9%[14.2 µM]
CCCc1nc2cccnc2n1C1CCN(C(=O)Cn2nccc2C)CC1 | · | 9% | · | · | · | ·
COC(=O)[C@]12C[C@@H]3CCN(C(=O)N[C@@H]1c1ccccc1)[C@@]32C | · | · | ? | · | · | 76%[14.2 µM]
OC(c1cc(F)cc(Cl)c1)c1ncc(-c2ccccc2Cl)[nH]1 (stereo unspecified) | · | 52% | · | · | 4 | ·
COc1cccc(CN2CCC(n3cc(C(=O)N4CCCCC4)nn3)CC2)c1OC | · | -8% | · | · | · | ·
COc1ccc(/C(C)=N/NC(=S)NCCc2ccccc2)cc1 | 0% | -18% | ? | -12% | -114* | ?
CSc1ccc(-c2sc(Nc3cccc4ccccc34)n[n+]2-c2ccccc2)cc1 | -4% | 10% | · | 8.9µM* | -15 | ·
COC(=O)[C@H]1[C@H]2C[C@@H]3c4[nH]c5cc(OC)ccc5c4CCN3C[C@H]2C[C@@H](OC(=O)c2cc(OC)c(OC)c(OC)c2)[C@@H]1OC | · | -17% | 7.3µM* | ? | 23 | 10µM*
COc1ccccc1NC(=O)C1=C(C)NC(=O)NC1c1cccs1 (stereo unspecified) | -2% | 1% | 6% | 6% | 0 | 6%[46.1 µM]
CCCCOc1ccc(C(=O)NCCS(=O)(=O)N2CCN(c3ccccc3OC)CC2)cc1 | · | 14µM* | ? | · | -26 | ·
Cc1cccc(CCNC(=O)c2cc3c(s2)-c2c(C)cccc2OC3)c1 | · | ? | · | · | -20 | -2%[46.1 µM]
CC(C)(C)c1ccc(C(=O)N2CCOC23CCCCC3)cc1 | · | 12% | · | · | 10 | ·
COc1ccc(NC(=O)c2cc(-c3ccc(C)o3)nc3ccccc23)c(OC)c1 | · | 15% | · | 10µM* | -19 | ·
O=C(O)C1CCCN(S(=O)(=O)Cc2ccccc2)C1 (stereo unspecified) | 1% | -13% | · | 14% | -5 | ·
CN1CCN(CC(=O)N2CCn3c4c(c5cc(C6CCCCC6)ccc53)CCCC42)CC1 (stereo unspecified) | -15% | ? | ? | 7.9µM* | · | ?
SMILES | SARS PLP yeast | FMDV inh | LASV entry inh | HCV inh | HCMV inh | Marburg entry inh
Cc1cccc2c1-c1sc(C(=O)NCCCN3CCCC(C)C3)cc1CO2 (stereo unspecified) | ? | -11% | · | 11µM* | -23 | ·
COc1ccc(NC(=O)C(=O)NCCCn2ccnc2)cc1 | -1% | 4% | ? | 9% | -60* | -4%[46.1 µM]
CC(C)(C)c1ccc(/C=C/C(=O)Nc2ccc3c(c2)OCCO3)cc1 | · | · | 6.5µM* | · | · | -27%
Cc1ccc(C(=O)Nc2cccc(C(=O)O)c2)cc1 | -6% | 2µM* | 5.8µM* | 15% | -1 | ?
O=c1c2cc3c(nc2ncn1Cc1ccccc1F)CCCC3 | · | 21% | ? | · | -31 | ·
CCCc1nnc(NS(=O)(=O)c2ccc(C)cc2)o1 | · | 0% | 12% | -1% | 0 | 1%
CCOC(=O)C1=C(C)NC2=C(C(=O)CCC2)C1c1ccsc1 (stereo unspecified) | · | · | · | · | · | -3%
CNC(=S)N/N=C(\C)c1ccc(Cl)s1 | ? | -14% | -1% | -8% | -7 | 1%
CCc1ccccc1-n1nnnc1-c1cnccc1C(F)(F)F | 0% | 17% | -3%[46.1 µM] | 17% | -17 | ?
Cc1ccc(Nc2cc(C)nc(N3CCOCC3)n2)cc1 | 12% | 11% | 23% | ? | 276 | 5.6µM*
Cn1c(COc2ccc(Br)cc2)nnc1SC1CCc2ccccc2C1=O (stereo unspecified) | -1% | 32µM* | -20% | ? | -1 | ?
COc1ccccc1/C=C1\SC(=S)N(CCC(=O)NCCCn2ccnc2)C1=O | -2% | -7% | · | ? | ? | ·
CCOC(=O)c1sc2nc(C)nc(Nc3ccc(OC)cc3)c2c1C | 1% | -5% | 16% | -25% | -67* | ?
Cc1c(Cl)cccc1-n1ncc(C(=O)N2CCOCC2)c1C1CCN(C(=O)OC(C)(C)C)CC1 | · | -13% | -24%[46.1 µM] | · | 9 | ·
COc1ccc(NC(=O)/C(C#N)=C/c2cc(C)n(-c3ccc(N4CCOCC4)c([N+](=O)[O-])c3)c2C)cc1 | 1% | 4µM* | ? | ? | ? | -15%
O=C1C=C(N2CCCCC2)c2ccccc2C1=O | · | 22µM* | 8.9µM* | 7.1µM* | -97* | ?
O=C(CCS(=O)(=O)c1ccc(Br)cc1)N1CCN(c2ccc(F)cc2)CC1 | 1% | -21% | · | 1% | -65* | ·
Cc1cc(C(=O)CN2C(=O)CN(C)C2=O)c(C)n1-c1cccc(S(=O)(=O)N2CCOCC2)c1 | -8% | -4% | · | ? | -5 | ·
N/C(=N\OC(=O)C12CC3CC(CC(C3)C1)C2)c1ccccc1 | 3% | 47% | ? | 5µM* | 65 | ?
